# Assay results published in PubChem BioAssay (NCATS).
# Results filed as inconclusive are left out. Active and inactive are the calls of the source. The call rests on the fitted dose curve; in most records, active means well fitted inhibition curve with a large enough effect; inconclusive means small, poorly fitted or top-dose-only effect; inactive means no such curve, though single readings can be large or run the other way.
# Target: Protein phosphatase 1D (Homo sapiens) (UniProt O15297)
# Assay: RapidFire Mass Spectrometry qHTS Assay for Modulators of WT P53-Induced Phosphatase 1 (WIP1) (AID 1347424)
# Settings: WIP1 dephosphorylation of phosphopeptide, RapidFire MS; series mostly up to 63 µM; activity change, negative = inhibition: at the top concentration
# Source text: Assay Provider (PI): Nathan Coussens Ph. D.
# National Center for Advancing Translational Sciences (NCATS), Rockville, MD
# National Institute of Health (NIH), Bethesda, Maryland
# WT P53-Induced Phosphatase 1 (WIP1) is a member of the magnesium-dependent serine/threonine protein phosphatase (PPM) family and is induced by P53 in response to DNA damage. In several human cancers, the WIP1 protein is overexpressed, which is generally associated with a worse prognosis. Although WIP1 is an attractive therapeutic target, no potent, selective, and bioactive small-molecule modulator with favorable pharmacokinetics has been reported. Phosphatase enzymes are among the most challenging targets for small molecules because of the difficulty of achieving both modulator selectivity and bioavailability. Another major obstacle has been the availability of robust and physiologically relevant phosphatase assays that are suitable for high-throughput screening.
# Here, we describe two orthogonal biochemical WIP1 activity assays that utilize phosphopeptides from native WIP1 substrates. We optimized a RapidFire MS assay to quantify the enzymatically dephosphorylated peptide reaction product in a 384-well format. Additionally, a redshifted Rhodamine-PBP fluorescence assay was optimized in a 1,536-well format to enable real-time WIP1 activity measurements through the detection of the orthogonal reaction product, Pi. We validated these two optimized assays by quantitative high-throughput screening against the National Center for Advancing Translational Sciences (NCATS) Pharmaceutical Collection and used secondary assays to confirm and evaluate inhibitors identified in the primary screen.
# SEQUENCE No. (e.g., 1, 2, 3, etc.); […] (e.g., Cells, Incubation, Reagent, etc.); VALUE; DESCRIPTION
# 1; Reagent; 50 uL; dispensed assay buffer: 0.1% formic acid in water (10 uL : 40 uL) solution in column 1
# 3; Library Compounds; 63 nL; library compounds in DMSO, columns 3-24
# 4; Control Compounds; 63 nL; DMSO in wells I-P, columns 1-2, GSK830371 (10 uM, final) in wells A-H, column 2
# 5; Time; 1 hr; incubation
# 6; Substrate; 2 uL; VEPPL-pS-QETFS (10 uM) in assay buffer, column 2-24
# 7; Time; 5 min; incubation
# 8; Reagent; 2 uL; 0.5% formic acid in water, columns 2-24
# 9; Reagent; 38 uL; VEPPL-S-QETF*S in 0.1% formic acid, columns 2-24
# 10; Detection; mass spec; RapidFire mass spectrometry
# NOTES (numbers refer to sequence above)
# 1, 2, 6; dispensed reagent in White Nunc 384-well PP microplates (264573); assay buffer: 50 mM Tris-HCl pH 7.5, 30 mM MgCl2, 1 mM TCEP, 0.1 mM EGTA, 75 ug/mL BSA.
# 2, 6, 8, 9; Dispensed with BioRaptr (Beckman Coulter)
# 2, 6, 9; Final concentrations: 10 nM WIP1; 2 uM VEPPL-pS-QETFS; 1 uM VEFFL-S-QETF*S
# 3 & 4; Kalypsys Pintool transfer (Wako USA), Tip wash sequence: water, DMSO, methanol, 20 sec vacuum dry.
# 5 & 7; incubation at room temperature
# 10; RapidFire mass spectrometry read using the Agilent RapidFire 360 (Clausse, 2019)
# Clausse V, et al. Physiologically relevant orthogonal assay for the discovery of small-molecule modulators of WIP1 […] in high-throughput screens. J Biol Chem. 2019, 294(46): 17654-17668. doi:10.1074/jbc.RA119.010201
# Potency means the concentration at half of the fitted maximal effect.
# Sequence of Protein phosphatase 1D (Homo sapiens) (O15297 whole entry, looked up): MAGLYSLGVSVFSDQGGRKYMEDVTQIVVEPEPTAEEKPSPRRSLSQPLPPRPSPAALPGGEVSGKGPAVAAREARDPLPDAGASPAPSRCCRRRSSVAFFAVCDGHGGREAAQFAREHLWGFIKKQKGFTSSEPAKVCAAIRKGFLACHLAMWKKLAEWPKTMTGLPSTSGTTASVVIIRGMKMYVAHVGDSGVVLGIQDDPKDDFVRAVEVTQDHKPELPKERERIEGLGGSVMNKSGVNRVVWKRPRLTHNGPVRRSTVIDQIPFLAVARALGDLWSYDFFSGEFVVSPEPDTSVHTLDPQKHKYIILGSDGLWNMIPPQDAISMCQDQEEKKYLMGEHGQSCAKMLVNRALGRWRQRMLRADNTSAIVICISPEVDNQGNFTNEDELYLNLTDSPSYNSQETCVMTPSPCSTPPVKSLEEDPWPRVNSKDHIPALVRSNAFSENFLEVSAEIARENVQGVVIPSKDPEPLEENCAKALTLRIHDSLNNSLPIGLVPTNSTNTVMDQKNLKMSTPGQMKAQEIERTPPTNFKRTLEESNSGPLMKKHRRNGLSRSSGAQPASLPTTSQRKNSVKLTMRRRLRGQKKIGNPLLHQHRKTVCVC
SMILES,"activity change, negative = inhibition",Potency
C/C(=N\O)[C@@H](C)NCC(C)(C)CN[C@H](C)/C(C)=N/O,12.2% (inactive),–
CC1(C)O[C@@H]2C[C@H]3[C@@H]4C[C@H](F)C5=CC(=O)C=C[C@]5(C)[C@@]4(F)[C@@H](O)C[C@]3(C)[C@]2(C(=O)CO)O1,17.7% (inactive),–
C=CC[N+]1([C@H]2C[C@H]3[C@@H]4CC[C@H]5C[C@H](OC(C)=O)[C@@H](N6CCCCC6)C[C@]5(C)[C@H]4CC[C@]3(C)[C@H]2OC(=O)CC)CCCCC1,33.6% (inactive),–
C/C(=C(/OCCOc1ccc(Cl)cc1)c1ccc(Cl)cc1Cl)n1ccnc1,18.3% (inactive),–
CCOC(=O)N1CCC(Nc2ccc(Cl)cc2N)CC1,-3.6% (inactive),–
Cc1ccc(C(C)OC(=O)C2(C)CCC(C(=O)O)C2(C)C)cc1 (stereo not given),-3.59% (inactive),–
CCN1CCN(C(=O)N[C@@H](C(=O)N[C@@H]2C(=O)N3[C@@H]2SC(C)(C)[C@H]3C(=O)O)c2ccccc2)C(=O)C1=O,0.78% (inactive),–
CCC1(c2cnc[nH]2)Cc2ccccc2C1,22.7% (inactive),–
OCCc1ccccc1,-9.72% (inactive),–
O=C(c1ccco1)N1CCNCC1,3.18% (inactive),–
Oc1cccc2[nH]ccc12,-9.19% (inactive),–
O=C(CO)[C@@H](O)[C@H](O)[C@@H](O)CO,2.82% (inactive),–
COc1c(C)c2c(c(O)c1C/C=C(\C)CCC(=O)OCCN1CCOCC1)C(=O)OC2,-6.91% (inactive),–
CN(CC1(C)CCCO1)S(=O)(=O)c1ccc(Cl)c(S(N)(=O)=O)c1 (stereo not given),5.54% (inactive),–
CC(=O)c1ccc(O)c(C(N)=O)c1,3.25% (inactive),–
C[C@H]1C[C@H](O)c2ccsc2S1(=O)=O,3.1% (inactive),–
CSCC[C@H](NC(=O)[C@H](Cc1c[nH]c2ccccc12)NC(=O)CCNC(=O)OC(C)(C)C)C(=O)N[C@@H](CC(=O)O)C(=O)N[C@@H](Cc1ccccc1)C(N)=O,18.3% (inactive),–
C=CCNc1nc(NCC=C)nc(N2CCN(C(c3ccc(F)cc3)c3ccc(F)cc3)CC2)n1,6.29% (inactive),–
COc1ccc(-n2nc(CCC(=O)N(C)O)cc2-c2ccc(Cl)cc2)cc1,50.1% (inactive),–
CCCCOCCOC(=O)c1cccnc1,-6.71% (inactive),–

SMILES,"activity change, negative = inhibition",Potency
O=C(O)CNC(=O)CNC(=O)CNC(=O)CSC(=O)c1ccccc1,6.34% (inactive),–
Cc1ccc(Cl)c(OCC(O)CNC(C)(C)C)c1 (stereo not given),14.6% (inactive),–
CCOC(=O)c1ccc(O)c(O)c1,-5.31% (inactive),–
CC(NN)c1ccccc1 (stereo not given),-1.06% [at 26.6 µM] (inactive),–
C#Cc1ccc(-c2ccccc2F)cc1,11.6% (inactive),–
CC(C)C(=O)Nc1cccc(C(F)(F)F)c1,27.2% (inactive),–
Nc1c[n+](N2CCOCC2)no1,-0.111% (inactive),–
c1ccc(C(O[C@H]2CCCN(CCc3ccc4c(c3)OCO4)C2)c2ccccc2)cc1,67.5% (inactive),–
N[C@@H](Cc1cc(I)c(O)c(I)c1)C(=O)O,–,20 µM (active)
CC(C)Cc1ccc(C(C)C(=O)OCc2ccccn2)cc1 (stereo not given),32.5% (inactive),–
C[C@H]1C[C@H]2[C@@H]3CCC4=CC(=O)C=C[C@]4(C)[C@H]3C(=O)C[C@]2(C)[C@@]1(O)C(=O)CO,-9.14% (inactive),–
CCOC(=O)Oc1ccc(CCNC(=O)[C@H](CCSC)NC(C)=O)cc1OC(=O)OCC,7.77% (inactive),–
O=C1NC(c2ccccc2)(c2ccccc2)C(=O)N1COP(=O)(O)O,-4.94% (inactive),–
Cc1c(F)cc2c(=O)c(C(=O)O)cn3c2c1CCC3C (stereo not given),-1.06% (inactive),–
CCCCCCCCCCCCCC[N+](C)(C)C,46.7% (inactive),–
CC(C)(C)C(O)/C=C/c1ccc2c(c1)OCO2 (stereo not given),22.4% (inactive),–
CCN(CC)CCOc1ccc(/C(=C(\Cl)c2ccccc2)c2ccccc2)cc1,38.1% (inactive),–
CC(=O)[C@H]1CC[C@H]2[C@@H]3C=CC4=CC(=O)CC[C@@]4(C)[C@@H]3CC[C@]12C,18.1% (inactive),–
CCN(CC)C(=O)C1CN2CCc3cc(OC)c(OC)cc3C2CC1OC(C)=O (stereo not given),-0.374% (inactive),–
CC(=O)O[C@@H]1CC2C3CCc4cc(OC(=O)c5ccccc5)ccc4C3CCC2(C)[C@H]1OC(C)=O (stereo not given in full),12.9% (inactive),–
